Source: PubChem
EPAC2_agonist – EPAC2 (human) agonism. Q8WZA2. EPAC2 activation, biochemical qHTS; response scale: 100% = 6.5 mM cAMP response. Potency, µM (titrated, usually from 154 µM), for inactives: at the highest dose activation, usual class: activators. 360,000 compounds, 0.079% hits. AID 720711; further: nearly all actives have a fitted effect of over 50% in size
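EPAC2 (100 nM) mixed with Rap1B loaded with BODIPY-GDP (250 nM) plus 50 uM unlabeled GDP; compounds pinned in, 5 min RT, then read every 5 min for 30 min (ex 480, em 540 nm). Normalized to cAMP control.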
EPAC1_ag – activates human EPAC1 exchange factor; EPAC1 agonist qHTS, biochemical assay; response scale: 100% = response to 6.5 mM cAMP; Potency, µM (titrated, usually from 154 µM), inactives show at the highest dose activation, hits mostly activators; 360,000 compounds, 0.073% hits; further: nearly all actives have a fitted effect of over 60% in size
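Multi-concentration qHTS readout: loss of Rap1B-bound BODIPY-GDP fluorescence driven by 100 nM EPAC1 with excess GDP (50 uM), monitored kinetically at room temperature; agonist response expressed relative to 6.5 mM cAMP.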
EPAC2_antag – antagonists of human EPAC2 | Q8WZA2 | EPAC2 GEF exchange of Rap1B-BODIPY-GDP, fluorescence | Potency, µM (highest dose often 114 µM), inactives show top-dose activity, negative = inhibition, usual class: inhibitors | 360,000 compounds, 0.18% hits | AID 720708; further: on the % scale 0 is the no-effect control and ±100 the full control effect; nearly all actives have a fitted effect of over 45% in size
USP1-UAF1_inh – blocks the human USP1/UAF1 deubiquitinase complex; O94782; recombinant USP1/UAF1, Ub-Rhodamine cleavage fluorescence; Potency, µM (series often up to 57.1 µM), without a hit: top-dose activity change, negative = inhibition, hits mostly inhibitors; 390,000 compounds, 0.23% hits; further: on the % scale 0 is the no-effect control and ±100 the full control effect; nearly all actives have a fitted effect of over 60% in size
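High-throughput fluorogenic screen: 1nM USP1/UAF1 complex, Ub-Rho substrate 150nM final, 50mM HEPES pH 7.8 with 0.5mM EDTA, 0.1 mg/ml BSA, 1mM TCEP and 0.01% Tween-20.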
EPAC1_antag – EPAC1 (human) antagonism; EPAC1 GEF assay, Rap1b-BODIPY-GDP exchange fluorescence; Potency, µM (titrated, usually from 115 µM), without a hit: at the highest dose activity change, negative = inhibition, hits mostly inhibitors; 360,000 compounds, 0.14% hits;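 further: plate controls were vehicle for no effect and positive control for full effect; nearly all actives have a fitted effect of over 50% in size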
* marks the source's active call; other numbers are inactive results; · = not tested or not shown. A selection: hits, their analogues and other compounds. The true share with any hit is near 0.49%. The call rests on the fitted dose curve; in most records, active means well fitted curve in the direction sought with a large enough effect; inconclusive means small, poorly fitted or top-dose-only effect, or another doubt; inactive means no such curve, though single readings can be large; an effect the other way counts as inactive or inconclusive. Potency means the concentration at half of the fitted maximal effect.

SMILES EPAC2_agonist EPAC1_ag EPAC2_antag USP1-UAF1_inh EPAC1_antag
CCc1ccc(NC(=O)c2nnn(Cc3cccc(C(F)(F)F)c3)c2N)cc1 · · · -7.2% ·
CCCCN(CCCC)C(=O)CN(C)S(=O)(=O)c1ccc2c(c1)c(=O)n(C)c(=O)n2C · · · -6.9% ·
O=C(CCC1CCCC1)Nc1ccc([N+](=O)[O-])cn1 -1.9% 112µM* 9.5% -12.5% 103.1%
COc1ccc(NC2=C(NCCO)C(=O)c3ccccc3C2=O)cc1 -3.4% -0.7% -5.0% 25.1µM* -27.4%
Cc1ccc(NC2=C(Cl)C(=O)c3ccccc3C2=O)cc1 -15.2% 4.2% 11.6% -23.3% 9.5%
